Assay outcomes from PubChem BioAssay.
Only some compounds are listed: those with a hit (about 1.1% of all), similar ones and a draw of the others.
GC-A act = GC-A stimulated cGMP production enhancers – HEK293 GC-A cells, cGMP TR-FRET, EC30 ANP, primary screen | activation, % at 10 µM | 0% at EC30 ANP, 100% saturating ANP | 370,000 tested, 0.14% active; in the data active = activation above about 40%
GC-B act = human GC-B receptor activators, primary screen, HEK293 GC-B cells, cGMP TR-FRET, EC30 CNP. Atrial natriuretic peptide receptor 2 (Homo sapiens), P20594. 0% at EC30 CNP, 100% saturating CNP. activation, % at 10 µM. 370,000 tested, 0.11% active. AID 1920062, 2024;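 active = activation at 10 µM reaching about 35% in either raw or pattern-adjusted values, limit read from the data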
Target sequence (P20594 whole entry, looked up): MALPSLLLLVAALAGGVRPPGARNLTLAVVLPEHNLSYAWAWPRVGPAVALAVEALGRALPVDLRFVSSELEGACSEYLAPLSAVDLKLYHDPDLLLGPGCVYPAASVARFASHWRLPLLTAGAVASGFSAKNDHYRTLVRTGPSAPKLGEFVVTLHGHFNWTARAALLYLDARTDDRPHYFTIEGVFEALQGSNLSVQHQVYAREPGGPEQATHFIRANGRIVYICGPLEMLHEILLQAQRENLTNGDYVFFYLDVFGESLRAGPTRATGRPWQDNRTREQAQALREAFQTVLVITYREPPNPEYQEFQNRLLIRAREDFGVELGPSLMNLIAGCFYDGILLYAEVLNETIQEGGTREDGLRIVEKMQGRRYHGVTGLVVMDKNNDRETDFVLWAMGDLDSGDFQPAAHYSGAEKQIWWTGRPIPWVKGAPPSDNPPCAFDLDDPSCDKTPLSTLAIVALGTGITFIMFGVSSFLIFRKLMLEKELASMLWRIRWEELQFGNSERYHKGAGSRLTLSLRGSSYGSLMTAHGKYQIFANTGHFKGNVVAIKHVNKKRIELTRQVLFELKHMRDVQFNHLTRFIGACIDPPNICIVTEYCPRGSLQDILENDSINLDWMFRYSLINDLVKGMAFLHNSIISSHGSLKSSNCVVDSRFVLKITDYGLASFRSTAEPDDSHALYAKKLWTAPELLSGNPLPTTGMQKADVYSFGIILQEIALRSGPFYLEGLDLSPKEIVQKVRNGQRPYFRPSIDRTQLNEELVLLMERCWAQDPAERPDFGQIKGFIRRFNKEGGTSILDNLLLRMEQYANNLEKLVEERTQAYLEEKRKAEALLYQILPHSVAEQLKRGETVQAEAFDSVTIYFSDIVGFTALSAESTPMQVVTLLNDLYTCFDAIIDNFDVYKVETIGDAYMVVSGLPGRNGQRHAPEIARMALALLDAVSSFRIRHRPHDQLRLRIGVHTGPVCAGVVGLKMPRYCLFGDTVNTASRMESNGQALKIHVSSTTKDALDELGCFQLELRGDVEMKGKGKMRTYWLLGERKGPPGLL
FAS-TE inh = FAS thioesterase domain inhibitors, primary screen, biochemical, fluorescence intensity, uHTS; Fatty acid synthase (Homo sapiens), P49327; recombinant FAS-TE, OMFH fluorogenic substrate, fluorescence endpoint; inhibition, % at 15 µM; 360,000 tested, 0.67% active;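 active = compounds whose normalised, plate-corrected inhibition of enzyme fluorescence in the single-dose primary screen is 50% or more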;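 note: 0% = DMSO with enzyme and 100% = substrate without enzyme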
aDG glyco up = activators of alpha-DG glycosylation, primary screen, uHTS, Pro5-aDG cells, AlphaScreen. activation, % at 10 µM. alpha-DG glycosylation AlphaScreen (IIH6); 0% Pro5, 100% B10-LARGE cell signal. AID 624168, 2012. 360,000 tested, 0.22% active;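 active = activation of at least 8% versus controls, or a plate z-score of at least 8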;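 note: Pro5 are CHO cells carrying HIG-tagged alpha-DG that lacks glycosylation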
aDG glyco conf = alpha-DG glycosylation enhancers, retest, confirmation, single concentration, Pro5-aDG cells | activation, % at 10 µM (by protocol) | IIH6 AlphaLISA; scaled to LARGE-overexpressing B10 cells as 100% | 600 tested, 17% active | shares compounds with aDG glyco up;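 active = activation of at least 7% in one or more replicates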;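 note: cells exposed to compound for two days before detection; 0% = DMSO-treated Pro5 cells and 100% = DMSO-treated B10-LARGE cells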
The depositor's hits bear a star.

Screening C=CS(=O)(=O)N(Cc1ccc(C)cc1)[C@@H](CO)C(=O)OC returned GC-A act -3 and GC-B act -2.
For N=c1c(S(=O)(=O)c2ccccc2)cc2c(=O)n3ccccc3nc2n1C1CCCC1 the results were GC-A act 1, GC-B act 4, FAS-TE inh 21 and aDG glyco up 0.
O=C(Nc1nc(-c2ccc(F)cc2)cs1)C1CCN(C(=O)c2ccc(F)cc2)CC1 was read as GC-A act 8, GC-B act -10, FAS-TE inh 15 and aDG glyco up 2.
Screening COc1ccc(NC(=O)c2cc(OC)c(OC)c(OC)c2)cn1 returned GC-A act 0, GC-B act 0, FAS-TE inh -5, aDG glyco up 3.7* and aDG glyco conf 0.
COC(=O)[C@@]1(Cc2ccc(F)cc2)[C@H]2c3cc(C(=O)N4CCCC4)n(CCSCCO)c3C[C@H]2CN1C(=O)c1ccccc1 was read as GC-A act -8, GC-B act 2, FAS-TE inh 6, aDG glyco up 5.6* and aDG glyco conf 0.
`CC(C)(C)OC(=O)NCCCC[C@H](NC(=O)c1nc[nH]c1C(=O)NCc1ccc(CNC(=O)OC(C)(C)C)cc1)C(=O)OC(C)(C)C` gave GC-A act -3, GC-B act 11, FAS-TE inh 12 and aDG glyco up 0.
`C=CCn1c(O)c(N=NC(=S)Nc2ccccc2F)c2ccccc21` gave GC-A act 4, GC-B act -6, FAS-TE inh 27 and aDG glyco up -1.
For CC(C)[C@H]1/C(=C/C2CC2)N2C(=O)C[C@@H](c3ccccc3)N=C2N1Cc1ccc2c(c1)OCO2 the results were GC-A act 0 and GC-B act -6.
Screening CCOc1ccc(CC(=O)N/N=C/c2cccnc2)cc1OCC returned GC-A act 1, GC-B act -6, FAS-TE inh -6 and aDG glyco up 0.
For CCOC(=O)[C@@]12CCC3=C1N(CCC3)C(=O)[C@H](CC(=O)NCc1cccc(C(F)(F)F)c1)C2 the results were GC-A act 2 and GC-B act -3.
Screening O=C(Nc1cc(Cl)ccc1-n1cncn1)c1ccc([N+](=O)[O-])s1 returned FAS-TE inh 5, aDG glyco up 12* and aDG glyco conf 3.8*.
Screening Cc1onc(-c2ccccc2)c1C(=O)N1CCN(C(=O)C(=O)c2cccc(C(F)(F)F)c2)CC1 returned GC-A act 0 and GC-B act 2.
`CCCCCCCCN1C(=O)[C@@H](CC(=O)N2CCC(c3ccccc3)CC2)C[C@@]2(C(=O)OC)C1=C[C@H](C1CCCC1)O[C@@H]2C` gave GC-A act -3 and GC-B act 5.
For Cn1cnc([N+](=O)[O-])c1Oc1ccc2ccccc2c1 the results were GC-A act 6, GC-B act 16, FAS-TE inh 1, aDG glyco up 4.7* and aDG glyco conf -1.
For CCCCCOc1ccc(NC(=O)C(=O)NCC2CCCN2CC)cc1 (stereo not drawn) the results were GC-A act -2, GC-B act 2, FAS-TE inh -12, aDG glyco up 11* and aDG glyco conf 15*.
For COc1ccc(/C(CC2(O)C(=O)Nc3ccccc32)=N\O)cc1 (stereo not drawn) the results were GC-A act 4, GC-B act 1, FAS-TE inh -3, aDG glyco up 6.6* and aDG glyco conf 1.
`O=C1C2C3CCC(C3)C2C(=O)N1c1ccc(OS(=O)(=O)c2ccccc2)cc1` (stereo not drawn) gave GC-A act 2, GC-B act 3, FAS-TE inh 8, aDG glyco up 2.8* and aDG glyco conf -1.
Cn1c(CC2C(=O)Nc3ccc(Br)cc32)nc2ccccc2c1=O (stereo not drawn) was read as GC-A act -24, GC-B act -11, FAS-TE inh 10, aDG glyco up 5.2* and aDG glyco conf -1.
Screening CCOC(=O)[C@]12CCCC=C1N(Cc1ccc(OC)cc1)C(=O)[C@@H]2CC(=O)NCc1ccccc1 returned GC-A act -3 and GC-B act 4.
`COC(=O)[C@]12C[C@H](CC(=O)NCCC(C)C)C(=O)N(Cc3ccccc3)C1=C[C@H](C1CCCC1)O[C@@H]2C` gave GC-A act -8 and GC-B act -7.
COc1ccc(CCN(C)C(=O)c2cc(-c3ccccc3)nc3ccc(C)cc23)cc1OC was read as GC-A act 5, GC-B act 3, FAS-TE inh 4, aDG glyco up 7.8* and aDG glyco conf 0.
CN1C(=O)c2cccc(NCCCCCCN3C(=O)c4ccccc4C3=O)c2C1=O was read as GC-A act 2, GC-B act -2, FAS-TE inh 8, aDG glyco up 4.5* and aDG glyco conf -1.
`Nc1[nH]c(C(=O)c2ccccc2)c(-c2cccc(C(F)(F)F)c2)c1C(=O)NCCc1c[nH]c2ccccc12` gave GC-A act -11 and GC-B act -5.
Screening CC(C)N1CCc2c(sc(NC(=O)C3CCCCC3)c2C(N)=O)C1 returned GC-A act 1, GC-B act 0, FAS-TE inh -6, aDG glyco up 8.2* and aDG glyco conf -1.
Cc1cc(NC2=CC(=O)C(=O)c3ccccc32)no1 was read as GC-A act -4, GC-B act -2, FAS-TE inh 11, aDG glyco up 14* and aDG glyco conf 16*.
`COc1ccc(S(=O)(=O)N(C(C)=O)c2ccc(OC(C)=O)c3ccccc23)cc1[N+](=O)[O-]` gave GC-A act 3, GC-B act -4, FAS-TE inh 30, aDG glyco up 11* and aDG glyco conf 2.
For Cc1ccc(C)c(N2CCN(C(=O)Nc3ccc4c(c3)N(C)C(=O)CS4)CC2)c1 the results were GC-A act 1, GC-B act -1, FAS-TE inh 20, aDG glyco up 6.7* and aDG glyco conf 0.
`Cc1ccc(-c2nc3c4ccccc4ccn3c2CC2CCCCC2)cc1` gave GC-A act 4, GC-B act 9, FAS-TE inh 15 and aDG glyco up 4.
`CCCCC(=O)Nc1ccc(NC(=O)c2ccccc2[N+](=O)[O-])cc1OC` gave GC-A act -1, GC-B act -1, FAS-TE inh -9 and aDG glyco up 0.
Screening CC/C(=N\NC(=S)Nc1ccc(OC)cc1)c1ccc(OC(F)F)cc1 returned GC-A act -1, GC-B act 2, FAS-TE inh 39 and aDG glyco up 0.
`CC(C)c1ccc(-c2cc(C(=O)N3CCOCC3)c3cc(Br)ccc3n2)cc1` gave GC-A act 4, GC-B act -1, FAS-TE inh 26, aDG glyco up 4.6* and aDG glyco conf 9.4*.
